Experimental data from PubChem BioAssay (EPA / NIEHS).
Calls of active or inactive are those of the source. How the source made its calls: active means hit-call score of the fitted dose curve at least 0.9, where 1 is the maximum; inactive means score below 0.9.

Experiment: ATG_M_19_CIS: Attagene CIS-FACTORIAL HepG2 Assay for M19 Transcription Factor (Internal Marker) (AID 2282939)
Conditions: HepG2 Attagene CIS-FACTORIAL M19 internal marker reporter; actives raise or lower the signal
Procedure: ATG_CIS is a cell-based, multiplexed-readout assay that uses HepG2, a human liver cell line, with measurements taken at 24 hours after chemical dosing in a 24-well plate.ATG_M_19_CIS is one of 52 assay component(s) measured or calculated from the ATG_CIS assay. It is designed to make measurements of mRNA induction, a form of inducible reporter, as detected with fluorescence intensity signals by Reverse transcription polymerase chain reaction (RT-PCR) and Capillary electrophoresis technology.Data from the assay component ATG_M_19_CIS was analyzed into 1 assay endpoint. This assay endpoint, ATG_M_19_CIS, was analyzed with bidirectional fitting relative to DMSO as the negative control and baseline of activity. Using a type of inducible reporter, measures of mRNA for gain or loss-of-signal activity can be used to understand the background control at the transcription factor-level as they relate to the gene . Furthermore, this assay endpoint can be referred to as a secondary readout, because this assay has produced multiple assay endpoints where this one serves a background control function. To generalize the intended target to other relatable targets, this assay endpoint is annotated to the background measurement intended target family, where the subfamily is internal marker.
Human liver HepG2 cells are transiently transfected with multiple reporter transcription units (MRTUs) in 6-well plates using FuGene 6 reagent (Roche; 3 ml FuGene/1 mg DNA). The MRTU constructs are regulated by a cis-regulating element (promoter). […] A major difference between the CIS and TRANS system is that in CIS activities of endogenous TFs are measured, whereas the TRANS assay evaluates changes in activities of exogenous, chimeric NR-Gal4 proteins. […] At the end of 24 hour incubation, total RNA was isolated using TriZol reagent (Invitrogen). The isolated RNA is then reverse-transcribed using oligo(dT) primer and Mo-MLV reverse transcriptase (Invitrogen) with DNAse I (Ambion) treatment for 30 min. The one-tenth of the produced cDNA was amplified by PCR using Taq DNA polymerase (Invitrogen) and two reporter sequence-specific primers. The PCR products were fluorescently labeled by primer extension with 6-arboxyfluorescein (6-FAM) 5'-labeled reporter sequence-specific primer (2 min at 95 C, 20 s at 68 C and 10 min at 72 C) and these products were digested with 5U of HpaI (New England Biolabs) for 2h at 37 C. The fragments were purified using Qiaquick PCR columns (Qiagen), analyzed on an ABI 3130xL genetic analyzer (Applied Biosystems) with peak positions identified by using a set of X-rhodamine (ROX)-labeled MapMarker1000 molecular weight standards (BioVentures). The raw capillary electrophoresis data was processed using Attagraph software (Attagene).

| SMILES | outcome | AC50 |
| --- | --- | --- |
| O=C(CBr)c1ccc(O)cc1 | inactive |  |
| BrCc1ccc(Br)cc1 | inactive |  |
| CN(C)C(=S)S | inactive |  |
| O=[N+]([O-])c1ccc(Cl)c([N+](=O)[O-])c1 | inactive |  |
| Oc1cc(Cl)c(Cl)cc1Cl | inactive |  |
| c1cc[c]([Sb]([c]2ccccc2)[c]2ccccc2)cc1 | inactive |  |
| Cc1c([N+](=O)[O-])c(C)c([N+](=O)[O-])c(C(C)(C)C)c1[N+](=O)[O-] | inactive |  |
| CCOC(=O)OC1=C(c2cc(C)ccc2C)C(=O)NC12CCC(OC)CC2 (stereo not given) | inactive |  |
| Fc1cccc(Cl)c1CCl | inactive |  |
| OCCN(CCO)CCO | inactive |  |
| c1ccc2c(c1)Oc1ccccc1O2 | inactive |  |
| O=C(N[C@H]1CN2CCC1CC2)c1ccc2c(c1)OCCO2 | inactive |  |
| O=C1C=CC(=O)c2ccccc21 | inactive |  |
| O=[N+]([O-])c1cc([As](=O)(O)O)ccc1O | inactive |  |
| Cc1ccc(OP(=O)(Oc2ccc(C)cc2C)Oc2ccc(C)cc2C)c(C)c1 | inactive |  |
| CCN(CCO)CCO | inactive |  |
| Cc1ccc2nc3sc(=O)sc3nc2c1 | inactive |  |
| O=C(CCl)Nc1ccccc1 |  | 167 µM (active) |
| O=c1[nH]c(=O)n(Cl)c(=O)n1Cl | inactive |  |
| CCCCCCCCBr | inactive |  |

| SMILES | outcome | AC50 |
| --- | --- | --- |
| Clc1cnc(Oc2ccc(Oc3ncc(Cl)cc3Cl)cc2)c(Cl)c1 | inactive |  |
| C1CCC(C2CCCCC2)CC1 | inactive |  |
| O=S1OC[C@@H]2[C@H](CO1)[C@]1(Cl)C(Cl)=C(Cl)[C@@]2(Cl)C1(Cl)Cl (stereo not given in full) | inactive |  |
| N#Cc1cccnc1 | inactive |  |
| CCCCC(CC)COC(=O)Cl (stereo not given) | inactive |  |
| CCC[N+](CCC)(CCC)CCC | inactive |  |
| Brc1c(Br)c(Br)c(Oc2c(Br)c(Br)c(Br)c(Br)c2Br)c(Br)c1Br | inactive |  |
| CN(C)[C@@H]1C(=O)C(C(N)=O)=C(O)[C@@]2(O)C(=O)C3=C(O)c4c(O)ccc(Cl)c4[C@@](C)(O)[C@H]3C[C@@H]12 | inactive |  |
| CCCCCCCCCCCCN(C)C | inactive |  |
| CCCCOP(=O)(CCCC)OCCCC | inactive |  |
| CCCCOC(=O)COC(=O)c1ccccc1C(=O)OCCCC | inactive |  |
| O=C1c2ccccc2C(=O)C1C(=O)C(c1ccccc1)c1ccc(Cl)cc1 (stereo not given) |  | 33.4 µM (active) |
| C=CCOC(F)(C(F)(F)F)C(F)(F)F | inactive |  |
| O=C(O)c1cc(I)cc(I)c1I | inactive |  |
| Nc1ncn[nH]1 | inactive |  |
| CCCCCCCCCCCCc1cccc(S(=O)(=O)O)c1 | inactive |  |
| CCOP(=S)(OCC)SCSc1cc(Cl)ccc1Cl | inactive |  |
| O=C=Nc1ccc(Cl)cc1 | inactive |  |
| COP(=S)(OC)Oc1cc(Cl)c(I)cc1Cl | inactive |  |
| Cc1cc(-c2cc(C)c(N)c(C)c2)cc(C)c1N | inactive |  |
